# Test results: PubChem BioAssay (EPA / NIEHS)
# Calls of active or inactive are those of the source. Rule for the calls: active = hit-call score of the fitted dose curve at least 0.9, where 1 is the maximum; inactive = score below 0.9.
# Read-out: Forkhead box O1 (FOXO1), FOXO1 (gene 2308)
# Assay: LTEA_HepaRG_FOXO1: Life Technologies and Expression Analysis (LTEA) Assay for Forkhead box O1 (FOXO1) using HepaRG (AID 2283456)
# Conditions: mRNA level, 48 h; actives raise or lower the signal
# Description: LTEA_HepaRG is a cell based, multiplexed-readout assay that uses HepaRG, a human liver cell line, with measurements taken at 48 hours after chemical dosing on a 96-well plate.LTEA_HepaRG_FOXO1 is one of 102 assay component(s) measured in the LTEA HepaRG cell culture assay. It is a marker of Cell proliferation, survival, death.Data from the assay component LTEA_HepaRG_FOXO1 was analyzed into 1 endpoint. This assay endpoint, LTEA_HepaRG_FOXO1, was analyzed with bidirectional fitting relative to DMSO as the negative control and baseline of activity. Using a type of inducible reporter, measures of mRNA induction for gain or loss-of-signal activity can be used to understand regulation of transcription factor activity. To generalize the intended target to other relatable targets, this assay endpoint is annotated to the dna binding intended target family, where the subfamily is forkhead box protein.
# A total of 1060 chemcials from the ToxCast library were tested in eight-point concentration-response experiments. Cell culture and cytotoxicity assays were conducted at Thermo Fisher Scientific's Custom Services facility (Madison, WI). A single lot of human HepaRG cells (Thermo Fisher Scientific, Frederick, MD) was used for the cell culture experiments. 96-well format collagen type I coated plates of human HepaRG cells were prepared using established methods. Briefly, cryopreserved HepaRG cells were thawed, plated at a density of approximately 100,000 cells/well in HepaRG Thaw, Plate, and General Purpose media (HPRG770, Thermo Fisher Scientific), and incubated for 48 hours. 0.5% DMSO was selected as vehicle control to balance the requisite need of DMSO in HepaRG cultures to maintain differentiation (for example, baseline metabolism, proportions of hepatocytes vs. cholangiocytes), while enabling further hepatic receptor pathway activation (for example, PXR and CAR) in response to chemical exposure. 48 hours after plating, the culture medium was replaced with HepaRG Serum-Free Incudtion Media. Cells were exposed to each test chemical in duplicate and maintained in CO2 incubators for another 48 hours. Chemical plates were thawed to room temperature and 200x concentrations of treatment groups were prepared. 8-point conentration-reponse curves were made with the highest exposure at 100 uM, followed by half-log dilutions, all in 0.5% DMSO. Each test plate contained variouse controls, induction positive controls (1mM phenobarbital), cytotoxicity positive controls ([…] aflatoxin B1), vehicle controls (0.5% DMSO), and total lysis controls (0.5% DMSO). Cell morphology images were taken using an Essen IncuCyte FLR automated microscope, with six 96-well plates imaged in about 24 minutes. Images were captured and exported and JPEG files. Spent culture media was transfered to black-well plates for the LDH assay, and remaining media was sorted at -80 C for later use. Cells were treated with RLT buffer and frozen until shipped for gene expression analysis. Total RNA was isolated from the cell suspension in 75 uL of Buffer RLT (Qiagen, Germantown, MD 20874) by Quintiles/Expression Analysis (Durham, NC) using a custom isolation procedure. Total RNA from each plate well was transferred to a preamplification plate. Fluidigm's 96.96 Dynamic ArrayTM (Fluidigm, Amsterdam, the Netherlands) technology was used for gene expression analyses by quantitative reverse transcription polymerase chain reaction (qRT-PCR, performed by Quintiles/Expression Analysis, Durham, NC)89. Standard TaqManTM Assays (Applied Biosystems/ThermoFisher Scientific, Foster City, CA) were used to assess the expression of 93 genes selected based on their selectivity and sensitivity to important hepatic receptors known to be modulated by environmental chemicals; importance in human hepatocyte functionality; and hepatotoxicity. […]
Structure (SMILES),AC50,outcome
CC#C[C@]1(O)CC[C@H]2[C@@H]3CCC4=CC(=O)CCC4=C3[C@@H](c3ccc(N(C)C)cc3)C[C@@]21C,3.33 µM (active),
CCCCC(CC)COC(=O)CCCCC(=O)OCC(CC)CCCC (stereo not given),,inactive
OCCC(F)(F)C(F)(F)C(F)(F)C(F)(F)C(F)(F)C(F)(F)C(F)(F)C(F)(F)F,,inactive
CCCCCCCC(=O)O,,inactive
CC[C@H](C)[C@@H](C(=O)O)n1sc2ccccc2c1=O,,inactive
NC(=O)N1C(=O)C(C(=O)c2cc(Cl)cs2)c2cc(F)c(Cl)cc21 (stereo not given),12.6 µM (active),
c1ccc2c(c1)Cc1ccccc1-2,,inactive
CC(O)CO (stereo not given),,inactive
O=C(O)Cc1cc(I)c(Oc2cc(I)c(O)c(I)c2)c(I)c1,50.7 µM (active),
CC(=O)NC1(c2cccc(F)c2)CCN(CC[C@@]2(c3ccc(Cl)c(Cl)c3)CN(c3ccccc3)C(=O)CO2)CC1,,inactive
CCCCCCCCCCCCCCCS(=O)(=O)Oc1ccccc1,,inactive
CC(C)(C)c1cccc(C(C)(C)C)c1O,,inactive
CCCCOCCO,,inactive
NC(=O)N(O)[C@@H]1C=C[C@H](Oc2cccc(Oc3ccc(F)cc3)c2)C1,82.1 µM (active),
COCC(C)OCC(C)O (stereo not given),,inactive
CCc1nn(C2CCCCC2)c2cc(C3(C#N)CCC(C(=O)O)CC3)ccc12 (stereo not given),86 µM (active),
Oc1cc2ccccc2c2ccccc12,,inactive
Oc1cccc(O)c1,,inactive
CCCCCCCCOC(=O)CCCCCCCCC(=O)OCCCCCCCC,,inactive
CC(C)CCCCCCOC(=O)CCCCC(=O)OCCCCCCC(C)C,,inactive

Structure (SMILES),AC50,outcome
CCC(C)(C)C1CCC(O)CC1 (stereo not given),,inactive
CN(C)C=O,,inactive
c1ccc2c(c1)ccc1ccccc12,,inactive
COCC(C)O (stereo not given),,inactive
CCN(CC)CCNc1ccc(CNC=O)c2sc3ccc(OC)cc3c(=O)c12,13.3 µM (active),
N#C[C@@H]1CC(F)(F)CN1C(=O)CNC1CC2CCC(C1)N2c1ncccn1 (stereo not given in full),,inactive
CC(C)(C)c1cc(C(C)(C)C)c(O)c(C(C)(C)C)c1,,inactive
CC1=C(/C=C/C(C)=C/C=C/C(C)=C/C(=O)O)C(C)(C)CCC1,,inactive
CCOC(=O)CC(O)(CC(=O)OCC)C(=O)OCC,,inactive
OC1CCC(C2CCCCC2)CC1 (stereo not given),,inactive
CN1CCN(c2ccccc2/C=C2\SCCN(c3ccc(Cl)c(Cl)c3)C2=O)CC1,90.3 µM (active),
CCCOc1sc(C(=O)N2CCC(c3cc(CN)ccc3F)CC2)c(C)c1Br,,inactive
O=C(OCCOCCOC(=O)c1ccccc1)c1ccccc1,,inactive
C#C[C@]1(O)CC[C@H]2[C@@H]3CCC4=CC(=O)CC[C@@H]4[C@H]3CC[C@@]21C,,inactive
CCCCCCCCCCCCc1ccccc1S(=O)(=O)O,88.4 µM (active),
OCCC(F)(F)C(F)(F)C(F)(F)C(F)(F)C(F)(F)C(F)(F)F,,inactive
Cc1cc(CCN2CCN(c3nsc4ccccc34)CC2)cc2c1NC(=O)CC2(C)C,,inactive
Cc1cc(C)c(O)c(C)c1,,inactive
CCCCCCC(=O)O,,inactive
ClC1=C(Cl)C(Cl)(Cl)C(Cl)=C1Cl,,inactive
